Assay outcomes from PubChem.
SW480 rerep = A quantitative high throughput screen for small molecules that induce DNA re-replication in SW480 colon adenocarcinoma cells. SW480 DNA re-replication, Hoechst DNA content imaging, 48 h. Potency, µM (series often up to 46.1 µM), without a hit: at the top dose re-replication activation, actives largely listed as activators. actives 1.8% (n = 340,000). AID 624297, 2012; also: potency is read from the fitted curve at half-maximal effect; % of control where 0% means no effect; nearly all actives have a fitted effect of over 55% in size
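Hoechst fluorescence of nuclei (405 nm excitation, 500-530 nm emission) measured by plate-scanning imager after 48 hr compound exposure at 37 C; re-replication scored as increased number of nuclei with elevated intensity.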
MCF10A rerep = A quantitative high throughput screen for small molecules that induce DNA re-replication in MCF 10a normal breast cells; actives 2.9% (n = 350,000); MCF 10A DNA re-replication, Hoechst nuclear intensity, 48 h; Potency, µM (doses to about 46.1 µM), for the others: at the highest dose activity, positive = re-replication, usual class: activators; also: potency is read from the fitted curve at half-maximal effect; % of control where 0% means no effect; nearly all actives have a fitted effect of over 50% in size
TDP1 cell CPT = qHTS for Inhibitors of human tyrosyl-DNA phosphodiesterase 1 (TDP1): qHTS in cells in presence of CPT; chicken DT40 Tdp1-/-;hTDP1 cells + 20 nM CPT, ATP luminescence, 48 h; Potency, µM (top dose mostly 46.2 µM), for the others: top-dose activity change, negative = growth inhibition, usual class: inhibitors; actives 12% (n = 420,000); AID 686979, 2013; also: potency is read from the fitted curve at half-maximal effect; % is scaled to controls: 0 for no effect and ±100 for the full control effect; nearly all actives have a fitted effect of over 55% in size
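Chicken DT40 Tdp1-/- cells stably complemented with human TDP1 were seeded at 400 cells/well in medium containing 20 nM camptothecin, exposed to pin-transferred compounds, and grown at 37 °C for at least 48 hr. Viability was read as ATP luminescence.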
BCR signal inh = qHTS Assay to Find Inhibitors of Chronic Active B-Cell Receptor Signaling | ABC-DLBCL IkBa-CBG/CBR reporter, luminescence ratio, 4 h | Potency, µM (top dose mostly 46.1 µM), for the others: at the highest dose activity change, negative = inhibition, hits mostly inhibitors | actives 0.05% (n = 340,000) | AID 493014, 2011; active = well fitted inhibition curve with a large enough effect in the signal ratio, with a control signal flat, not every such curve was filed as active; inconclusive = small, poorly fitted or top-dose-only effect, or effect the other way, or a change in a side signal; the % refers to the signal ratio;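 also: potency is read from the fitted curve at half-maximal effect; plate controls were basal doxycycline-induced cells for no effect and cells given 10 µM MG132 for full effect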
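Doxycycline induced both beetle luciferases in TMD8 lymphoma cells; IKK-driven degradation limits the IkappaBalpha-fused green signal, while red luminescence normalises for cell number and nonspecific effects. Compounds tested up to 46 uM, 4 hrs.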
TDP1 cell noCPT = qHTS for Inhibitors of human tyrosyl-DNA phosphodiesterase 1 (TDP1): qHTS in cells in absence of CPT; DT40 Tdp1-/- hTDP1 cells, no CPT, ATP luminescence, 48 h; Potency, µM (series often up to 46.2 µM), for inactives: at the top dose activity change, negative = growth inhibition, hits mostly inhibitors; actives 15% (n = 420,000); AID 686978, 2013; also: potency is read from the fitted curve at half-maximal effect; % is scaled to controls: 0 for no effect and ±100 for the full control effect; nearly all actives have a fitted effect of over 55% in size
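Luminescent ATP content (CellTiter-Glo) served as the growth readout. Knockout chicken DT40 cells expressing human TDP1 were exposed to compounds without camptothecin for a minimum 48 hr at 37 °C.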
IL1B secr inh = qHTS for Inhibitors of Inflammasome Signaling: IL-1-beta AlphaLISA Primary Screen; activity change, % at 57.5 µM; THP-1 LPS/ATP IL-1B secretion, AlphaLISA, 16 h; hits give low values; actives 4.7% (n = 360,000); in the data active = activity change below about -50%; inconclusive = mostly about -30% to -49%; also: % is scaled to controls: 0 for no effect and ±100 for the full control effect
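Secreted IL-1B measured by AlphaLISA bead assay after 16 h compound exposure of THP-1 cells; compounds (final up to 57.5 uM) added 1 h before LPS (250 ng/mL) and ATP (1.25 mM) stimulation; lower signal means less secretion.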
* hit, by the source's call; ? = inconclusive; / = no result given; [ ] = remark or other dose. Shown are actives, neighbours in structure and some others; about 19% of the full set was active somewhere. Unless noted, calls follow the shape of the dose curve; as a rule, active = well fitted curve in the direction sought with a large enough effect; inconclusive = small, poorly fitted or top-dose-only effect, or another doubt; inactive = no such curve, though single readings can be large; an effect the other way counts as inactive or inconclusive.

SMILES | SW480 rerep | MCF10A rerep | TDP1 cell CPT | BCR signal inh | TDP1 cell noCPT | IL1B secr inh
CNC(=O)Cn1cc(S(=O)(=O)Cc2ccccc2F)c2ccccc21 | / | / | -4.6% | / | ? | /
COc1ccccc1-c1c(-c2ccc(OCC(=O)NN)cc2O)n[nH]c1C(F)(F)F | 13.1% | ? | 9.2µM* | 4.8% | 13µM* | -23.5
COc1ccc(CCNC(=O)c2nc(SCc3ccc(F)cc3)ncc2Cl)cc1OC | / | / | 20.6µM* | / | ? | /
CC1CCN(c2nc3c(S(=O)(=O)c4cccc(Cl)c4)nnn3c3ccsc23)CC1 | / | / | ? | / | 23.1µM* | /
CN(C)/C=N/C(=S)Nc1cc(Cl)cc(Cl)c1 | -3.3% | -3.7% | 7.7% | -3.9% | -19.2% | -2.2
Cc1ccc(C(=O)Nc2cccc(O)c2)cc1S(=O)(=O)N1CCCCCC1 | ? | ? | 29.1µM* | 6.0% | 1.16µM* | -57.4*
O=C(O)c1cn(Cc2ccccc2)c2ccccc2c1=O | 0.2% | 0.2% | 0.3% | 3.2% | -16.2% | 10.6
CCN(C[C@H]1N[C@@](Cc2ccccc2)(C(=O)OC)[C@H]2C(=O)N(C)C(=O)[C@@H]12)S(=O)(=O)c1ccc(C(F)(F)F)cc1 | 6.7% | ? | 23.1µM* | 2.6% | 18.4µM* | -24.8
CC1Cc2ccccc2N1C(=S)Nc1cccc(S(=O)(=O)N(C)C)c1 (stereo not drawn) | ? | ? | 16.4µM* | ? | ? | 13.9
Fc1ccc(NC(=S)Nc2cccnc2)cc1Cl | -3.9% | -0.2% | ? | 1.0% | 23.1µM* | 19.5
Cc1ccc(C)c(CSC2=NN3CCCC(=O)N=C3S2)c1 | 27.1% | ? | ? | 1.8% | 16.4µM* | 15.7
O=C1CCC/C(=N\NC(=O)c2ccc(COc3ccccc3-c3ccccc3)cc2)C1 | 99.6% | 9.2µM* | ? | 0.0% | ? | -15.0
O=C(CSc1nc2ccccc2c(=O)[nH]1)N1CCN(S(=O)(=O)c2ccccc2)CC1 | -4.1% | 0.3% | ? | 2.0% | -18.3% | 12.7
CCC1CN(C(=O)N2CCC(C(=O)NCCN(C)C)CC2)c2ccccc2O1 (stereo not drawn) | / | / | 2.4% | / | -6.9% | /
Cc1c(C)n(Cc2ccc(F)cc2)c2ccc(C(=O)NCCCN3CCOCC3)cc12 | ? | 21.6% | ? | 19.0% | 16.4µM* | -26.0
c1cncc(-c2ccc3ncnc(NC4CCNCC4)c3c2)c1 | / | / | 5.7% | / | 19.9% | /
CCOC1=C2CN(S(=O)(=O)c3ccc(C)cc3)[C@H](c3ccccc3)C[C@H]2[C@H]2C(=O)N(c3ccccc3)C(=O)[C@H]2C1 | / | / | -9.0% | / | -7.2% | 18.1
COC(=O)[C@@H]1CCCN1C(=O)c1c(OC)cc(=O)n2c1CCN(Cc1ccc3cccnc3c1)CC2 | / | / | -0.3% | / | -3.5% | /
O=C(Nc1cc(S(=O)(=O)N2CCOCC2)ccc1Cl)C(=O)c1c(-c2ccccc2)cc2ccccn12 | -5.6% | 3.8% | 20.6µM* | -3.2% | 23.1µM* | -25.5
Nc1c(C(=O)NCCN2CCOCC2)c2nc3ccccc3nc2n1-c1ccccc1 | 1.2% | 1.4% | ? | ? | 16.4µM* | -52.4*
COc1ccc2c(c1)[nH]c1c(=O)n(CCC3=CCCCC3)cnc12 | -7.6% | -2.9% | ? | 22.3% | 23.1µM* | -3.9
CCOC(=O)c1cn(Cc2ccc(C)cc2)c2cc(F)ccc2c1=O | -2.8% | 13.7% | ? | -2.2% | -17.7% | 66.1
CC(Sc1nc(N)cc(N)n1)C(=O)NCC1CCCO1 (stereo not drawn) | -30.8% | 8.6% | -0.8% | -1.7% | 0.0% | 9.4
O=C(OCn1ncc(Cl)c(Cl)c1=O)c1ccc(C(F)(F)F)cc1 | 6.51µM* | 6.51µM* | 2.91µM* | 1.0% | 5.8µM* | -99.2*
COCc1cc(=O)n2[nH]c(C)c(-c3ccc(Cl)cc3)c2n1 | / | / | 13µM* | / | 16.4µM* | 35.7
SMILES | SW480 rerep | MCF10A rerep | TDP1 cell CPT | BCR signal inh | TDP1 cell noCPT | IL1B secr inh
CCC(CO)Oc1cc(NC(=O)c2cccc(OC)c2)c2ncn(C(C)C)c2c1 (stereo not drawn) | -7.6%[9.22 µM] | 2.4% | ? | ? | ? | 0.0
CCCN=C1N(C)C[C@@H]2[C@@H]3C(=O)N(C)C(=O)[C@@H]3[C@](C)(C(=O)OC)N12 | -2.9%[9.22 µM] | 8.7% | 7.7% | 2.5% | 5.8% | 18.7
CSc1nn(Cc2ccc(Cl)cc2)c(N(C(C)=O)C(C)=O)c1S(=O)(=O)c1ccccc1 | / | / | 16.4µM* | / | ? | /
CN(Cc1ccccc1)S(=O)(=O)c1ccc(NS(C)(=O)=O)cc1 | -4.8% | -3.9% | ? | 2.7% | -10.4% | 12.8
C(=N\Nc1nc(-c2ccccc2)cs1)/c1ccncc1 | -110.3% | -1.0% | -24.4% | ? | ? | ?
COc1ccc2cc(C(c3nnnn3C3CCCC3)N3CCc4ccccc4C3)c(=O)[nH]c2c1 (stereo not drawn) | ? | 248.5%[0.0737 µM] | ? | 2.8% | 18.4µM* | -28.0
O=C(COC(=O)C1CCN(S(=O)(=O)c2cccs2)CC1)NCc1ccc(F)cc1 | -4.4% | 3.6% | 18.3% | -0.1% | 9.9% | 35.1
CC(=O)c1cccc(-c2ccnc3c2CC(C(=O)Nc2cccc(Oc4ccccc4)c2)O3)c1 (stereo not drawn) | / | / | ? | / | ? | -19.3
Cc1sc(N/N=C/c2ccco2)nc1-c1ccccc1 | 3.0% | -5.3% | ? | ? | 23.1µM* | -10.5
CCN(CC(=O)Nc1c(F)cccc1F)C(=O)CCCSc1nc2ccccc2[nH]1 | / | / | -16.4% | / | -22.6% | -11.9
CCN(CC)S(=O)(=O)c1ccc(S(=O)(=O)N2CCN(C(=O)c3ccco3)CC2)cc1 | 0.0% | 8.9% | -14.5% | ? | -3.6% | -17.9
O=c1oc2ccccc2c(NC2CCCCC2)c1NS(=O)(=O)c1ccc(Br)cc1 | ? | 12.5% | ? | ? | ? | -70.6*
CC(C)N1C/C(=C/c2ccsc2)C(=O)/C(=C/c2ccsc2)C1 | 9.2µM* | 8.2µM* | 2.91µM* | ? | 5.8µM* | -95.6*
CN1C(=O)C(O)(CC(=O)c2ccc3c(c2)OCO3)c2ccccc21 (stereo not drawn) | -10.8% | -10.3% | -21.6% | -15.6% | -21.5% | 3.2
CSc1ncccc1C(=O)OCC(=O)c1[nH]c(C)c(C(C)=O)c1C | 5.5% | -3.7% | 18.4µM* | -8.3% | ? | 0.0
